Reference: PubChem BioAssay (NCATS)
Inconclusive results are not listed. A call without a number means that no potency is given here. A number with no mark means an inactive call. Active and inactive are the calls of the source. Calls come from the whole dose curve; as a rule, active = well fitted cell-killing curve with a large enough effect; inconclusive = small, poorly fitted or top-dose-only effect, or effect the other way; inactive = flat fitted curve, though single readings scatter.

Tests used:
[1] = test system: Tov-21-G; assay: Primary qHTS to identify gynecologic anti-cancer compounds using libraries of approved drugs and bioactive compounds (AID 1345084); conditions: Gynecologic cancer cell panel viability, ATPlite luminescence, 48 h; series mostly up to 57.5 µM; note: nearly all actives have a fitted effect of over 55% in size
Outline: (§1)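 Cells, 1,000 per well, plated 16 h, then exposed 48 h at 37 C to compounds. Viability by ATPlite luminescence after 15 min at room temperature.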

[2] = test system: Tov112D; assay: as above; conditions: Gynecologic cancer cell panel viability, ATPlite luminescence, 48 h; series mostly up to 57.5 µM
Outline: as §1
Potency is the fitted concentration of half-maximal effect.

| SMILES | Potency [1] | Potency [2] | activity change, negative = cytotoxicity [1] | activity change, negative = cytotoxicity [2] |
| --- | --- | --- | --- | --- |
| CC(=O)NCc1cccc(OC[C@@H](O)CNCCc2ccc(NS(=O)(=O)c3ccccc3)cc2)c1 | inactive | inactive |  |  |
| CC(C)NC(=O)N1CC[C@H](N=C2Nc3cc(F)ccc3N(CC(F)F)c3ccc(Cl)cc32)C1 |  |  | -31.2% [at 11.6 µM] | -4.53% [at 11.6 µM] |
| FC(F)(F)c1ccc(/C=C/c2nc(COc3ccc(CCCCn4ccnn4)cc3)co2)cc1 | inactive | inactive |  |  |
| O=C(N[C@H]1CCN(C(=O)c2cc(C(F)(F)F)cc(C(F)(F)F)c2)[C@H](Cc2ccc(Cl)cc2)C1)c1ccnc2ccccc12 | inactive | inactive |  |  |
| CC(=O)OC1C(OC(=O)c2ccccc2)C2C(C)(C)CCC(OC(C)=O)C2(C)C23CCC(C)(C2)C(=O)CC13 (centres undefined) | inactive | inactive |  |  |
| COc1cc(NC(=O)c2cc(C3CC3)on2)c(OC)cc1Cl | inactive | inactive |  |  |
| Cc1cc(N2CCN(C(=O)Oc3ccc(-c4ccccc4)cn3)CC2)c2ccccc2n1 | inactive | inactive |  |  |
| CNCCN1CCC(c2cc(CN(C)C(=O)c3cccc(Oc4ccccc4)c3)ccn2)CC1 | inactive | inactive |  |  |
| OC(CC1c2ccccc2-c2cncn21)C1CCCCC1 (centres undefined) | inactive | inactive |  |  |
| CCOC(=O)c1csc(Nc2ccc(Cl)cc2)n1 | inactive | inactive |  |  |
| CCCCOC(=O)NS(=O)(=O)c1sc(CC(C)C)cc1-c1ccc(Cn2ccnc2)cc1 | inactive | inactive |  |  |
| CC(=O)O[C@H]1CC2C(COC(=O)CC(C)C)=CO[C@@H](OC(=O)CC(C)C)C2[C@]12CO2 (some centres undefined) | inactive | inactive |  |  |
| COc1cc(F)c(C(C)C)cc1-c1ccc(C(F)(F)F)cc1CN1C(=O)OC(c2cc(C(F)(F)F)cc(C(F)(F)F)c2)C1C (centres undefined) | inactive | inactive |  |  |
| Cc1nnc(-c2ccc(-c3ccc(C(=O)Nc4ccc(O)c(N5CCN(C)CC5)c4)cc3)c(C)c2)o1 | inactive | inactive |  |  |
| COc1ccc2[nH]c(=O)c3c(c2c1)OC(C)(C)C=C3 | inactive | inactive |  |  |
| CCCCc1ccc(NS(=O)(=O)c2ccc(F)cc2)cc1 | inactive | inactive |  |  |
| C#CC(=O)N(c1ccc(OC)cc1OC)C(C(=O)NCC(=O)OCC)c1cccs1 (centres undefined) | 398 nM (active) | 6310 nM (active) |  |  |
| CCC[C@H](N[C@H]1CCc2cc(F)cc(F)c2C1)C(=O)Nc1cn(C(C)(C)CNCC(C)(C)C)cn1 | inactive | inactive |  |  |
| COc1ccc2nc3n[nH]c(C)c3c(NCCOCCO)c2c1 | inactive | inactive |  |  |
| COc1c(F)cccc1C(=O)N1C[C@@H](C)CC[C@H]1CNc1ccc(Br)cn1 | inactive | inactive |  |  |
| C=C1CC[C@@H](O)[C@]2(C)CC[C@H]3C(=C)C(=O)O[C@@H]3[C@@H]12 | inactive | inactive |  |  |
| CC(C)(O)C1CC(=O)C2(C)C(CCC3(C)C(c4ccoc4)OC(=O)C4OC432)C12CCC(=O)OC2 (centres undefined) | inactive | inactive |  |  |
| NCC(CNc1nc(Nc2cccc(NC(=O)N3CCCC3)c2)ncc1I)C(=O)c1cccs1 (centres undefined) | inactive | inactive |  |  |
| O=S(=O)(Cc1ccccc1)Nc1ccc(-c2ccc3c(cnn3-c3ccc(F)cc3)c2)c(C(F)(F)F)c1 | inactive | inactive |  |  |

| SMILES | Potency [1] | Potency [2] | activity change, negative = cytotoxicity [1] | activity change, negative = cytotoxicity [2] |
| --- | --- | --- | --- | --- |
| Cc1cnn(-c2ccccc2)c1NC(=O)COCc1ccccc1 | inactive | inactive |  |  |
| Fc1ccc2[nH]ccc2c1-c1nc(N2CCOCC2)c2sc(CN3CCN(CC4CC4)CC3)cc2n1 | inactive | inactive |  |  |
| O=C(c1cc(Cc2n[nH]c(=O)c3ccccc23)ccc1F)N1CCCNCC1 | inactive | inactive |  |  |
| CC(=O)O[C@@H]1CC[C@@]2(C)C(CC[C@]3(C)C2[C@H](O)C=C2[C@H]4[C@@H](C)[C@H](C)CC[C@]4(C)CC[C@]23C)[C@@]1(C)C(=O)O (some centres undefined) | inactive | inactive |  |  |
| CC(=O)O[C@@H]1[C@@H](O)[C@H](O[C@@H]2[C@@H](O)[C@@H](O)[C@H](O[C@H]3[C@H](O[C@H]4[C@H](O[C@H]5CC[C@@]6(C)C(CC[C@]7(C)C6CC=C6[C@@H]8CC(C)(C)CC[C@]8(C(=O)O)CC[C@]67C)[C@]5(C)CO)O[C@H](CO)[C@@H](O)[C@@H]4O)OC[C@@H](O)[C@@H]3O)O[C@H]2C)OC[C@H]1O (some centres undefined) |  |  | -11% [at 11.6 µM] | -6.37% [at 11.6 µM] |
| NS(=O)(=O)c1ccc(N2N=C(c3ccccc3)CC2c2ccccc2)cc1 (centres undefined) | inactive | inactive |  |  |
| COc1ccccc1OCCN1CC(COc2cccc3[nH]c4ccccc4c23)OCC1=O (centres undefined) | inactive | inactive |  |  |
| C/C=C/C=C/C=C/C(=O)O[C@@H]1C=C2COC(=O)[C@]2(O)[C@@]2(C)CCCC(C)(C)[C@H]12 | inactive | inactive |  |  |
| CC(C)S(=O)(=O)NC[C@@H]1CC(c2ccc(N3CCCC3)c(F)c2)=NO1 | inactive | inactive |  |  |
| COC(=O)CC1OC(C)C2=C(O)c3c(O)cccc3C(=O)C23OC13 (centres undefined) | 6310 nM (active) | 6310 nM (active) |  |  |
| CC(=O)OC(C)(C)/C=C/C(=O)C(C)(O)C1C(O)CC2(C)C3CC=C(C(C)(C)C(=O)O)C(CC(=O)O)C3(C)C(=O)CC12C (centres undefined) | inactive | inactive |  |  |
| COc1ccc2cc(-c3cc(-c4cc(Cl)cc(Cl)c4)nn3C(C)c3ccc(C(=O)NCCC(=O)O)cc3)ccc2c1 (centres undefined) | inactive | inactive |  |  |
| Cc1ccc(CNc2ncnc3ccc(-c4ccc(CO)o4)cc23)o1 | inactive | inactive |  |  |
| N#Cc1cccc(C(=O)Nc2cc(-c3ccccc3)nn2-c2ccccc2)c1 | inactive | inactive |  |  |
| CC1=C(C(=O)Nc2cc(Cl)ccc2Cl)C(c2ccco2)C2=C(CCCC2=O)N1 (centres undefined) | inactive | inactive |  |  |
| O=C([C@@H](Cc1cccc(C(F)(F)F)c1)NS(=O)(=O)c1cc(F)c2c(c1)CCNC2)N1CCCC1 | inactive | inactive |  |  |
| CC(C)=C1C[C@@]2(C)C(=CC1=O)CC[C@@H](OC(=O)/C(C)=C/CO)[C@@H]2C | inactive | inactive |  |  |
| CN(C)CCn1cc(-c2ccc(F)cc2)c(-n2cccc2)n1 | inactive | inactive |  |  |
| CC(C)(C)NC(=O)[C@H]1CC[C@H]2[C@@H]3CC[C@H]4NC(=O)CC[C@]4(C)[C@H]3CC[C@]12C | inactive | inactive |  |  |
| CCc1cccc(CC)c1-n1c(C=C(C)C)c(C(=O)N2CCNCC2)cc(-c2nc(-c3ccc(C(F)(F)F)cc3)cs2)c1=O | inactive | inactive |  |  |
| O=S(=O)(c1ccc(Cl)cc1)N1CCN(c2ccnc3cc(Cl)ccc23)CC1 | inactive | inactive |  |  |
| Cc1cn2cc(C(=O)N(C)CCO)cc(NC3CCOc4cccc(C)c43)c2n1 (centres undefined) | inactive | inactive |  |  |
| C=C1C(=O)OC2C=C(C)CC/C=C(\CO)CC(O)C12 (centres undefined) | inactive | inactive |  |  |
| O=C(c1ccc(Cl)cc1)N1CCN(c2ccnc3cc(Cl)ccc23)CC1 | inactive | inactive |  |  |

| SMILES | Potency [1] | Potency [2] | activity change, negative = cytotoxicity [1] | activity change, negative = cytotoxicity [2] |
| --- | --- | --- | --- | --- |
| CO[C@@H]1CC(OC2CCC3(C)C(CCC45CCC(C6=CC(=O)OC6)C(C)(CCC43)C5=O)C2)O[C@H](C)[C@@H]1O[C@@H]1O[C@H](CO[C@@H]2O[C@H](CO)[C@@H](O)[C@H](O)[C@H]2O)[C@@H](O)[C@H](O)[C@H]1O (some centres undefined) | 3160 nM (active) | 2820 nM (active) |  |  |
| COc1cc2ncnc(Nc3ccc(F)c(Cl)c3)c2cc1O | inactive | inactive |  |  |
| C=CCCN1CCC2(CC1)CN(C(=O)c1c(F)cccc1F)c1ccc(Cl)cc12 | inactive | inactive |  |  |
| O=C(Nc1ccc(Cl)cc1)c1ccccc1NCc1ccncc1 | inactive | inactive |  |  |
| CCCN1CCC=C(c2cc(-c3ccc(C)cc3)no2)C1 | inactive | inactive |  |  |
| O=C(Nc1ccc(Cl)cc1)C1CCCN(C(=O)c2cccc(-c3ccco3)c2)C1 (centres undefined) | inactive | inactive |  |  |
| CC(O)(C(=O)C1CC1(CO)COC1OC(CO)C(O)C(O)C1O)C1C(O)CC2C3CC=C4CC(O)CC(O)C4(C)C3C(O)CC21C (centres undefined) | 562 nM (active) | 562 nM (active) |  |  |
| C=C1CC2[C@@]3(C)C=CC(=O)C(C)(C)C3=C(O)C(=O)[C@@]2(C)C2(C(=O)OC)C(=O)C(C)OC(=O)[C@@]12C (some centres undefined) | inactive | inactive |  |  |
| COC(=O)c1ccc(N2CCN(C)CC2)c(NC(=O)c2cccc(OC)c2)c1 | inactive | inactive |  |  |
| COc1ccc(N2CCN(C(=O)c3cc4c(s3)-c3ccccc3S(=O)(=O)C4)CC2)cc1 | inactive | inactive |  |  |
| CO[C@@H]1[C@H](O)CCC2(CO2)[C@H]1[C@@]1(C)O[C@@H]1CC=C(C)C (some centres undefined) | inactive | inactive |  |  |
| CC(C)c1cc2c(N3CCN(C4=NCC(C)(C)S4)CC3)ncnc2s1 | inactive | inactive |  |  |
| O=C(NCCO)c1cccc(-c2cc(Nc3ccc(OC(F)(F)F)cc3)ncn2)c1 | inactive | inactive |  |  |
| O=S(=O)(NCc1ccccn1)c1ccc(Br)c2ccccc12 | inactive | inactive |  |  |
| C=C1CC[C@@H]2[C@](C)(CO)[C@H](O)CC[C@@]2(C)[C@@H]1/C=C/C1=CCOC1=O | inactive | inactive |  |  |
| O=C(Nc1ccc(C(F)(F)F)cn1)N1CCN(c2ncccc2C(F)(F)F)CC1 | inactive | inactive |  |  |
| CNC(=O)COC(=O)N1CCC(CCc2ccc(Cl)cc2)CC1 | inactive | inactive |  |  |
| CCS(=O)c1nc(-c2cccc(OCc3ccccc3)c2)cc(C(F)(F)F)n1 (centres undefined) | inactive | inactive |  |  |
| COC1=CC(=O)C=C(C)C12Oc1c(Cl)c(OC)cc(OC)c1C2=O (centres undefined) | inactive | inactive |  |  |
| C=C1C(OC2OC(CO)C(O)C(O)C2O)CC2C(C)(C)C(O)CCC2(C)C1CC/C(C)=C\COC(=O)CC(=O)O (centres undefined) | inactive | inactive |  |  |
| O=C1COc2nccc(-c3ccccc3F)c2CN1Cc1cc(C(F)(F)F)cc(C(F)(F)F)c1 | inactive | inactive |  |  |
| O=c1cc(NCCCN[C@@H]2CCOc3c(Br)cc(Br)cc32)[nH]c2ccsc12 | inactive | inactive |  |  |
| CCNC(=O)c1noc(-c2cc(Cl)c(O)cc2O)c1-c1ccc(OC)cc1 | 562 nM (active) | 501 nM (active) |  |  |
| C=C[C@]1(C)C[C@H](O)[C@H]2C(=C)C(=O)O[C@@H]2[C@H]1C(=C)CO | inactive | inactive |  |  |
